High-throughput results deposited in PubChem by several laboratories.
HTR5A ag = HTR5A agonists in luminescence cell assay, primary screen, counter-screen for OPRM1-OPRD1 heterodimer agonist project, full-deck HTS | activation, % at 9.3 µM | actives 0.61% (n = 340,000) | AID 504692, 2011 | cell-based; in the data active = activation mostly above about 9.5%, no sharp cut-off; inactive = mostly below about 7.6%;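 also: 0% = cells with vehicle only and 100% = reference agonist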
Target sequence (P47898 whole entry, looked up): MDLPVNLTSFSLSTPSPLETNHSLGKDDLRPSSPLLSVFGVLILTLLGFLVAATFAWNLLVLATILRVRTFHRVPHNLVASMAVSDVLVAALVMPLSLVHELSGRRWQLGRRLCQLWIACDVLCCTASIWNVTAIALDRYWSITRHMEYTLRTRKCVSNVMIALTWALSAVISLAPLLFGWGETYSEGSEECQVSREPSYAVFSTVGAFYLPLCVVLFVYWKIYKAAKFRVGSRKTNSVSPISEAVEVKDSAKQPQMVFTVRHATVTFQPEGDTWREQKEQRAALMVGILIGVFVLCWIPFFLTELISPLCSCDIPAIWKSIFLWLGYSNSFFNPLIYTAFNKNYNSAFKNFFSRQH
MOR-DOR ag = agonists of OPRM1-OPRD1 heterodimerization, primary screen, cell-based, luminescence; Mu-type opioid receptor (Homo sapiens) + Delta-type opioid receptor (Homo sapiens), …; cells; activation, % at 9.3 µM; actives 0.3% (n = 340,000); in the data active = activation above about 18%;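 also: 0% = vehicle-treated cells and 100% = reference agonist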
OPRM1-OPRD1 inv = inverse agonists of MOR-DOR heterodimerization, primary screen, cell-based, luminescence; Mu-type opioid receptor (Homo sapiens) + Delta-type opioid receptor (Homo sapiens), …; inhibition, % at 9.3 µM; actives 0.21% (n = 340,000); cell-based MOR-DOR heterodimer luminescence, inverse agonism; in the data active = inhibition above about 22%, passing the limit was not always enough;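 also: 0% = cells with DMSO and 100% = wells without cells with DMSO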
NALP1 inh = NALP1 inflammasome inhibitors in reconstituted yeast, colorimetric, S. cerevisiae, triplicate retest; S. cerevisiae NALP1/ASC/caspase-1 growth, X-gal OD620, 72 h; inhibition, % at 10 µM; actives 0.61% (n = 280,000); AID 2071, 2009; in the data active = inhibition mostly above about 24%, no sharp cut-off; inactive = mostly below about 32%
PolyA inh = polyadenylation inhibitors in yeast reporter cells, primary screen, luminescence, S. cerevisiae; S. cerevisiae SKY197-pL101 polyadenylation reporter, beta-gal luminescence; efflux-impaired pdr1/pdr3 knockout yeast; score 100 = 6 SD above DMSO; activity score, % at 12 µM; actives 0.02% (n = 300,000);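 active = lowest replicate activity score at least 50, where 100 means six control SD above control mean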;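 also: yeast exposed to compound for 9 h at 30 °C; higher score means more reporter readthrough which indicates perturbed polyadenylation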
HTR5A inv ctr = HTR5A inverse agonists in luminescence cell assay, primary screen, counter-screen for OPRM1-OPRD1 heterodimer inverse agonist project, full-deck HTS; 5-hydroxytryptamine receptor 5A (Homo sapiens), P47898; HTR5A cell line, inverse agonism; inhibition, % at 9.3 µM; actives 0.083% (n = 340,000); AID 504634, 2011; in the data active = inhibition mostly above about 23%, no sharp cut-off; inactive = mostly below about 18%;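 also: 0% = cells with DMSO and 100% = no-cell wells with DMSO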
MOR-DOR inv conf = inverse agonists of MOR-DOR heterodimerization, confirmation, cell-based, luminescence; shares compounds with OPRM1-OPRD1 inv; cells expressing OPRM1/OPRD1 heterodimer; inhibition, % at 9.3 µM; actives 20% (n = 580); in the data active = inhibition above about 32%;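 also: 0% = cells with DMSO and 100% = wells lacking cells with DMSO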
HTR5A inv count = HTR5A inverse agonists, counter-screen for OPRM1-OPRD1 inverse agonist project, cell-based, luminescence; AID 504914, 2011; shares compounds with OPRM1-OPRD1 inv; HTR5A-expressing cells, inverse agonism; 580 tested, under 10 active; inhibition, % at 9.3 µM; call rule not given here;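 also: 0% = cells with DMSO and 100% = no-cell wells with DMSO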
* hit, by the source's call. Only some compounds are listed: those with a hit (about 1.6% of all), similar ones and a draw of the others.

What do the screens show for `O=C1C=C(N2CCOCC2)c2ccccc2C1=O`?
HTR5A ag: 0; MOR-DOR ag: 15; OPRM1-OPRD1 inv: -74; NALP1 inh: 9; PolyA inh: 13; HTR5A inv ctr: 1

How did O=C(CCc1ccccc1)OCC(=O)c1cccc([N+](=O)[O-])c1 do in these assays?
HTR5A ag: 0; MOR-DOR ag: -11; OPRM1-OPRD1 inv: 54*; NALP1 inh: -8; PolyA inh: 5; HTR5A inv ctr: 50; MOR-DOR inv conf: 31*; HTR5A inv count: 20

How did O=C1Nc2ccc(F)cc2C12Nc1ccccc1-c1nnc(SCc3ccccc3Cl)nc1O2 (stereo unspecified) do in these assays?
HTR5A ag: -2; MOR-DOR ag: -14; OPRM1-OPRD1 inv: 78*; NALP1 inh: -9; PolyA inh: -24; HTR5A inv ctr: 14; MOR-DOR inv conf: 56*; HTR5A inv count: 7

Results for CN(Cc1ccc(OC(F)F)cc1)C(=O)c1ccc2c(=O)n3c(nc2c1)CCC3 ?
HTR5A ag: -1; MOR-DOR ag: -4; OPRM1-OPRD1 inv: 19; PolyA inh: 1; HTR5A inv ctr: 18

How did CC(=O)Oc1ccc(OC(C)=O)c2c1CC(C)=C(C)C2 do in these assays?
HTR5A ag: -2; MOR-DOR ag: -9; OPRM1-OPRD1 inv: 39*; NALP1 inh: 7; PolyA inh: 10; HTR5A inv ctr: 6; MOR-DOR inv conf: 60*; HTR5A inv count: 13

How did COc1cc2ncnc(NCc3ccccc3F)c2cc1OC do in these assays?
HTR5A ag: -1; MOR-DOR ag: 4; OPRM1-OPRD1 inv: -17; NALP1 inh: 11; PolyA inh: 5; HTR5A inv ctr: 4

How did O=C1C(=O)N(CNc2cccnc2)c2ccccc21 do in these assays?
HTR5A ag: 0; MOR-DOR ag: -10; OPRM1-OPRD1 inv: 51*; NALP1 inh: 28; PolyA inh: 9; HTR5A inv ctr: 9; MOR-DOR inv conf: 14; HTR5A inv count: 6

What do the screens show for `CCOC(=O)c1cn(CC(=O)Nc2ccc(CC)cc2)nn1`?
HTR5A ag: 2; MOR-DOR ag: -2; OPRM1-OPRD1 inv: 11; NALP1 inh: 12; PolyA inh: -2; HTR5A inv ctr: -7

What do the screens show for `COC(=O)CN1C(=O)C(O)(CC(=O)c2cccc(Br)c2)c2ccccc21` (stereo unspecified)?
HTR5A ag: -7; MOR-DOR ag: -8; OPRM1-OPRD1 inv: 43*; NALP1 inh: 10; PolyA inh: -6; HTR5A inv ctr: 21; MOR-DOR inv conf: 17; HTR5A inv count: 7

What do the screens show for `c1cncc(-c2nnc(-c3cccnc3)nn2)c1`?
HTR5A ag: -7; MOR-DOR ag: -15; OPRM1-OPRD1 inv: 86*; NALP1 inh: 26; PolyA inh: 6; HTR5A inv ctr: 18; MOR-DOR inv conf: -33; HTR5A inv count: 18

How did N#CC1(Nc2ccccc2)C(=O)Nc2ccccc21 (stereo unspecified) do in these assays?
HTR5A ag: -8; MOR-DOR ag: -10; OPRM1-OPRD1 inv: 57*; NALP1 inh: 4; PolyA inh: 2; HTR5A inv ctr: 28; MOR-DOR inv conf: -439; HTR5A inv count: 7

Results for Cc1cccc(C)c1OCC(=O)NNC(=S)NC(=O)C1CC1 ?
HTR5A ag: -6; MOR-DOR ag: -7; OPRM1-OPRD1 inv: 36*; NALP1 inh: 6; PolyA inh: -3; HTR5A inv ctr: 29; MOR-DOR inv conf: -72; HTR5A inv count: -36

Results for COc1ccc(N2C(=O)CCC(C(=O)N3CCCCC3)C2c2ccc(F)cc2)cc1 (stereo unspecified) ?
HTR5A ag: 5; MOR-DOR ag: -4; OPRM1-OPRD1 inv: 17; NALP1 inh: -2; PolyA inh: 10; HTR5A inv ctr: -1

What do the screens show for `O=C(COC(=O)c1ccc(CO)cc1)c1ccc(S(=O)(=O)N2CCCCC2)cc1`?
HTR5A ag: -9; MOR-DOR ag: -10; OPRM1-OPRD1 inv: 38*; HTR5A inv ctr: 22; MOR-DOR inv conf: -352; HTR5A inv count: -1

Results for O=C(NCC1CCCO1)c1cc(S(=O)(=O)Nc2ccc(Br)cc2)ccc1Cl (stereo unspecified) ?
HTR5A ag: 2; MOR-DOR ag: 1; OPRM1-OPRD1 inv: -6; NALP1 inh: 7; PolyA inh: 8; HTR5A inv ctr: -18

Results for CCC(=O)OCCNc1cc(Sc2nccn2C)c2nonc2c1[N+](=O)[O-] ?
HTR5A ag: -4; MOR-DOR ag: -8; OPRM1-OPRD1 inv: 42*; NALP1 inh: 33; PolyA inh: 19; HTR5A inv ctr: 15; MOR-DOR inv conf: -47; HTR5A inv count: -10

What do the screens show for `CC1(C)CN(c2ccccc2)N(C(=O)c2ccc(C#N)cc2)C1=O`?
HTR5A ag: -2; MOR-DOR ag: -10; OPRM1-OPRD1 inv: 51*; NALP1 inh: -12; PolyA inh: 14; HTR5A inv ctr: -4; MOR-DOR inv conf: 25; HTR5A inv count: -7

What do the screens show for `Cc1ccc(NC(=O)C2C3C=CC4(O3)C2C(=O)N(CCCN2CCCC2)C4C(=O)NC2CCCCC2)cc1Cl` (stereo unspecified)?
HTR5A ag: -1; MOR-DOR ag: 0; OPRM1-OPRD1 inv: -1; NALP1 inh: 16; PolyA inh: 6; HTR5A inv ctr: 2

What do the screens show for `Cc1cccc(NC(=O)CN(C)S(=O)(=O)c2ccc3c(c2)n(C)c(=O)c(=O)n3C)c1C`?
HTR5A ag: 4; MOR-DOR ag: -3; OPRM1-OPRD1 inv: 15; NALP1 inh: 21; PolyA inh: 11; HTR5A inv ctr: -15

What do the screens show for `O=C1Nc2ccc(F)cc2C12Nc1ccccc1-c1nnc(SCc3ccccc3)nc1O2` (stereo unspecified)?
HTR5A ag: -6; MOR-DOR ag: -14; OPRM1-OPRD1 inv: 79*; NALP1 inh: 12; PolyA inh: -7; HTR5A inv ctr: 16; MOR-DOR inv conf: 70*; HTR5A inv count: 8

What do the screens show for `CCc1cc(=O)oc2c3c(cc(OCC(=O)NCCCCCC(=O)O)c12)OC(C)(C)CC3`?
HTR5A ag: -2; MOR-DOR ag: -3; OPRM1-OPRD1 inv: 13; NALP1 inh: 0; PolyA inh: -12; HTR5A inv ctr: 8
